Out of some 16,000 compounds screened, about 70 (0.4%) were called active. This is one part of a sample in which actives are shown more often than they occur. A number with no mark means an inactive call. No stated cut-off is given here; in the data, active means inhibition above about 75%; inactive means the rest.

One may read the inhibition as the relative decrease from the control value, in per cent.

The assay is described as follows: quenches luminol chemiluminescence in Nox1 counter-screen (AID 1823). The following applies: HRP/luminol/H2O2 chemiluminescence counterscreen; at 6.7 µM; hits give high values. (Counterscreens check selectivity or assay interference.)
Consider `N#CCCSc1sc(=S)sc1SCCC#N`, for which the inhibition is 3.43%.

Turning to `Cc1c(N/N=C(\C#N)c2nc3ccccc3[nH]2)c(=O)n(-c2ccccc2)n1C`, the inhibition is 7.97%.

On to `COC(=O)c1sc(S(C)=O)c(-c2ccon2)c1C` (centres undefined), for which the inhibition is 0.42%.

As for `Cc1ccccc1NC(=O)NCc1ccco1`, the inhibition was -0.91%.

Consider `CSc1sc(C(=O)NC2CC2)c(-c2ccc(Cl)cc2)c1C#N`, for which the inhibition is 2.76%.

With `O=S(=O)(c1ccccc1)c1cc(C(F)(F)F)cc(C(F)(F)F)c1`, the inhibition is -1.49%.

In the case of `CCOC(=O)Cn1cc(Cl)ccc1=O`, the inhibition was -6.12%.

`CC1(NC(=O)OCc2ccccc2)CC1NC(=O)OCc1ccccc1` (centres undefined): the inhibition is 1.98%.

`O=c1[nH]c2c(=O)[nH]c(=S)[nH]c2nc1/C=C(\O)c1ccccc1`: the inhibition was -2.84%.

For `COc1cc(OC)nc(S(C)(=O)=O)n1`, the inhibition is -4.97%.

As to `CCc1ccc(S(=O)(=O)Nc2ccc(C)c(NS(C)(=O)=O)c2)cc1`, the inhibition was 6.77%.

In the case of `COc1cccc(C(=O)c2sc3nsc(SCc4ccc(F)cc4)c3c2N)c1`, the inhibition was 9.11%.

In the case of `CN(Cc1nnc(-c2ccc3ccccc3c2)o1)c1nnc(C(F)(F)F)s1`, the inhibition was -4.66%.

Consider `CCc1cccc(C)c1N(C(C)=O)C1=NCCC(=O)S1`, for which the inhibition is -4.86%.

Turning to `OCCNC(=S)Nc1ccccc1-c1ccccc1`, the inhibition is 0.57%.

Regarding `CCCCCCCCCCCCCC#CC(O)C(N)CO` (centres undefined), the inhibition is 2.24%.

As to `COC(=O)CCN1CCc2cc(N=Nc3ccc(C(F)(F)F)cc3)ccc21`, the inhibition was 17.7%.

`COC(=O)c1sccc1NC(=S)Nc1ccc(C)cc1`: the inhibition is -25.1%.

On to `CCOC(=O)C(NC(=O)c1ccco1)(Nc1cc(C)ccn1)C(F)(F)F` (centres undefined), for which the inhibition was -2.71%.

Consider `Cc1noc(C)c1S(=O)(=O)N1CCN(C2c3ccccc3-c3ccccc32)CC1`, for which the inhibition was 0.21%.

Regarding `O=C(CSc1nc2ccccc2o1)N1CCC(n2cccc2)CC1`, the inhibition was 10%.

As for `CSC(C)C(=O)/C=C/N(C)C` (centres undefined), the inhibition was -4.32%.

On to `Cc1cc(C)nc(N/C=C(\C#N)S(=O)(=O)c2ccc(Cl)cc2)n1`, for which the inhibition is 2.84%.

`CCOC(=O)c1c(C)csc1NC(=O)CC(=O)C(F)(F)F`: the inhibition was -0.11%.

As for `O=C(Nc1ccccc1N1CCOCC1)C1CCN(c2nccc(C(F)(F)F)n2)CC1`, the inhibition is -1.03%.

On to `O=C(NNC(=S)Nc1ccccc1Cl)c1ccc(OC(F)(F)F)cc1`, for which the inhibition was 2.9%.

For the molecule `O=C(O)CCc1cccnc1`, the inhibition was -4.95%.

Turning to `CCCCCCCN=C(C)c1ccccc1O`, the inhibition is -3.37%.

Take `CSc1nnc(SC)n1CCNC(=O)Nc1cccc(Cl)c1`: the inhibition was 3.79%.

On to `CC(C)(C)NC(=O)[C@@H]1C[C@@H]2CCCC[C@@H]2CN1C(=O)c1ccno1`, for which the inhibition is -0.12%.

Take `O=C(Nc1ccc(F)cc1OC(F)(F)F)N1CCC(O)CC1`: the inhibition is -1.8%.

Regarding `CC(CC(=O)O)Oc1ccc(Cl)cc1[N+](=O)[O-]` (centres undefined), the inhibition is 0.37%.

Regarding `Cc1nn(C)c(C)c1Sc1nccc(-c2cccnc2)n1`, the inhibition is -8.26%.

Consider `Cn1c(=O)c(C#N)cn(-c2ccccc2)c1=O`, for which the inhibition is -4.85%.

`COC(=O)c1cc(S(=O)(=O)NCc2csc(-c3cccs3)n2)oc1C`: the inhibition is 2.46%.

As to `N#CNC(N)=Nc1cc(Cl)ccc1Cl`, the inhibition is -0.88%.

For `CCCS(=O)(=O)c1csc(C(=O)OC)c1N/N=C/c1cccs1`, the inhibition was 1.56%.

Turning to `O=C(NCc1cccnc1)c1cnc2ccccc2n1`, the inhibition was -0.07%.

For the molecule `O=C1C(Cl)=C(Oc2cc(Cl)c(Cl)cc2Cl)C(=O)c2ccccc21`, the inhibition is 0.81%.

With `Cc1nc(C(F)(F)F)ccc1C(=O)NC1CCCc2ccccc21` (centres undefined), the inhibition was 3.59%.

For `c1ccc(-c2nsc(N3CCNCC3)n2)cc1`, the inhibition was -5%.

As for `CCCCc1c(O)cc(-c2ccccc2)n(Cc2ccccc2)c1=O`, the inhibition was 7.84%.

`COc1ccc2c(OC(C)=O)coc2c1`: the inhibition was -1.52%.

As to `COc1cc(CC/C(C)=N/O)ccc1O`, the inhibition was 2.62%.

`CSc1cccc(NC(=O)C(=O)NCCc2ccccn2)c1`: the inhibition was 3.62%.

On to `CC(C)n1c(SCC(=O)c2cccc([N+](=O)[O-])c2)nc2cc(C(F)(F)F)ccc21`, for which the inhibition is 2.2%.

As for `O=C(c1ccc(Oc2ccc(Cl)cc2)c([N+](=O)[O-])c1)N1CCCC1`, the inhibition was 2.31%.

`O=[N+]([O-])c1cc(C(F)(F)F)ccc1OCCO`: the inhibition is -3.63%.

Consider `COc1ccc(Cc2nnc(SC)[nH]c2=O)cc1`, for which the inhibition is 1.75%.

With `O=C(/C=C/c1cccc2ccccc12)N1CCCCC1`, the inhibition was 2.1%.

For the molecule `N/C(=N\OC(=O)c1cccc(Cl)c1)c1ccc2nonc2c1`, the inhibition is -0.67%.

On to `N#Cc1c(C2CCCCC2)[nH]c(=S)[nH]c1=O`, for which the inhibition is 11.2%.

Consider `Cn1cc(Cl)c(/C=C(\C#N)C(N)=O)n1`, for which the inhibition was -6.34%.

Regarding `CS(=O)(=O)c1ccc(C(=O)Nc2cccc(Cl)c2)cc1`, the inhibition was 2.61%.

`CN(C(=O)Nc1ccc(Cl)cc1)n1cnc2ccccc2c1=O`: the inhibition is -2.37%.

With `O=c1[nH]/c(=C/c2ccc(OC(F)(F)F)cc2)c(=O)[nH]/c1=C/c1ccc(OC(F)(F)F)cc1`, the inhibition was 0.16%.

In the case of `CCOC(=O)C(O)(NC(=O)Nc1ccccc1)C(F)(F)F` (centres undefined), the inhibition was -5.95%.

For the molecule `Cc1c(C)c(C)c(CSC(=N)CC#N)c(C)c1C`, the inhibition is -1.01%.

With `CCOC(=O)C1=C(C)NC(C)=C(C(=O)OCC)C1c1ccccn1`, the inhibition is 0.07%.

As to `COc1ccc(/C(C)=N/Nc2c([N+](=O)[O-])cc(C(F)(F)F)cc2[N+](=O)[O-])cc1CC#N`, the inhibition is -5.96%.

With `COc1ccc2cc(/C(C)=N/OC(=O)Nc3ccccc3)ccc2c1`, the inhibition was -18.6%.

Regarding `CCc1cnc(NS(=O)(=O)c2cc(Cl)sc2Cl)nc1-c1c(F)cccc1F`, the inhibition is -0.98%.

In the case of `O=C(O)CC(CC(=O)Oc1ccccc1N1CCCCC1)c1ccccc1` (centres undefined), the inhibition is -1.25%.

For `NS(=O)(=O)c1cccc(NC(=O)c2ccccc2)c1`, the inhibition was -5.88%.

For `CC(C)(C)NC(=O)N/N=C/c1[nH]ncc1Br`, the inhibition was -2.94%.

For the molecule `CSc1sc(NC(=O)N2CCOCC2)c(-c2ccc(Cl)cc2)c1C#N`, the inhibition is 3.63%.

Take `O=C(NNc1ccccc1C(F)(F)F)NS(=O)(=O)c1ccc(Cl)cc1`: the inhibition is -2.61%.

For the molecule `N#Cc1ccc(Oc2ccc(Cl)cc2)c([N+](=O)[O-])c1`, the inhibition was -1.59%.

For the molecule `NNC(=O)c1cc(OCC(F)(F)F)nc(OCC(F)(F)F)c1`, the inhibition is 9.46%.

Consider `O=C(Nc1ccc(C(F)(F)F)cn1)c1ccc(Oc2cc(Cl)cc(Cl)c2)o1`, for which the inhibition is 0.64%.

On to `Cn1cc(C(=O)c2ccc(Cl)cc2)cc1/C=C(\C#N)S(=O)(=O)c1ccc(C(F)(F)F)cn1`, for which the inhibition was 2.9%.

On to `O=C(NCc1cccnc1)Nc1cccc(NC(=O)NCc2cccnc2)c1F`, for which the inhibition is 1.8%.

With `COc1ccc(C2CC(c3cccs3)=Nc3ccccc3S2)c(Cl)c1OC` (centres undefined), the inhibition is -0.88%.

Turning to `c1ccc2sc(-c3csc(-c4ccc5c(c4)OCCO5)n3)nc2c1`, the inhibition is 3.06%.

As for `Cc1onc(-c2ccccc2Cl)c1NC(=O)N1c2ccc(F)cc2CCC1C` (centres undefined), the inhibition was 8.92%.

Take `CS(=O)(=O)Nc1ccc(/C(N)=N/OC(=O)c2cccs2)cc1`: the inhibition was 2.83%.

Turning to `Nc1nc(C23CC4CC(CC(C4)C2)C3)cs1`, the inhibition was -1.09%.

Turning to `CC(=O)Nc1ccc(NC(=O)c2cc(C)ccc2[N+](=O)[O-])c(C)c1`, the inhibition was 0.85%.

`O=C(NCCO)NCCSc1ccc(F)cc1`: the inhibition is -2.48%.

As to `COc1cccc2c1c(NS(=O)(=O)c1cn(C)cn1)nn2C`, the inhibition is -21.4%.

Take `COc1ccccc1NC(=O)c1ccc(C#Cc2ccccc2)o1`: the inhibition is 0.37%.

As to `Cn1cc(Br)c(-c2cccc(NC(=O)c3ccccc3Cl)c2)n1`, the inhibition was -4.85%.

For the molecule `Cn1ncc(Br)c1NC(=O)C(C)(C)C`, the inhibition was 4.37%.

For the molecule `Cc1ccc(N=C2SC3(CC3)C(=O)N2c2ccc(C)cc2)cc1`, the inhibition is -0.15%.

On to `CC(C)c1ccc(N2C(=O)/C(=C\c3ccc(-c4ccc([N+](=O)[O-])cc4)o3)SC2=S)cc1`, for which the inhibition is 2.47%.

`CCCCN1Cc2c(nc3cc(-c4ccccc4)[nH]n3c2=O)C1=O`: the inhibition was 5.15%.

Take `COC(=O)c1c(C(=O)OC)c2n(c1C)CCS2`: the inhibition was -2.55%.

With `CC(C)(C)C(=O)NNC(=O)c1ccc(Oc2ccc(C3SCCS3)cc2)o1`, the inhibition is -19.4%.

For the molecule `O=C(O)CCC(=O)Nc1ccc2c(c1)OCCCO2`, the inhibition is -0.93%.

As for `NC(=O)c1sccc1Br`, the inhibition is -1.3%.

Consider `Cn1nnnc1SCC(=O)Nc1ccc(OC(F)(F)F)cc1`, for which the inhibition was -2.01%.

On to `O=c1c2cc(-c3ccccc3)sc2nc2n1N=C(c1cccs1)CS2`, for which the inhibition was -0.02%.

Regarding `O=C(Nc1ccc2c(c1)OCCO2)c1cnccn1`, the inhibition is 1.1%.

Take `COC(=O)c1cnc(N2CCCN(C(=O)C3COc4ccccc4O3)CC2)nc1C(F)(F)F` (centres undefined): the inhibition was 1.21%.

In the case of `CC(C)CCOS(=O)(=O)c1ccc2c(c1)Cc1cc(S(=O)(=O)OCCC(C)C)ccc1-2`, the inhibition was -0.63%.

Regarding `O=C(CSc1ccc(Cl)cc1)NCCSCc1ccco1`, the inhibition is -0.61%.

With `CCCc1nc(N)ncc1C(=O)OCC`, the inhibition is -1.66%.

As to `Cc1c(S(=O)(=O)c2ccc(Cl)cc2)csc1C(=O)Nc1ccc2c(c1)OCCO2`, the inhibition is 0.51%.

For the molecule `CCOC(=O)NC(=O)/C(=C/NC(C)C)C(=O)OCC`, the inhibition was 2.4%.

Regarding `CCOC(=O)NC(=O)/C(=C/NCc1cccs1)C(=O)OCC`, the inhibition is 1.42%.

`O=C(CN1CCOCC1)NNC(=O)c1cccs1`: the inhibition was 3.1%.

Regarding `Cn1nccc1NC(=O)CC(CC(=O)O)c1ccccc1` (centres undefined), the inhibition was -2.7%.

Take `O=C(c1ccc(F)cc1)C1CCN(Cc2cn[nH]c2-c2ccccc2)CC1`: the inhibition is 0.3%.

Regarding `CC(C)S(=O)(=O)/C(C#N)=C/NN1CCOCC1`, the inhibition is 41%.
